Source: PubChem BioAssay AID589 (National Center for Advancing Translational Sciences (NCATS), 2007)
Screen size: about 59,000 compounds; about 6,200 (11%) were called active. Another 9% or so got no clear call; they are omitted. Rule as the data show it: active = max dye-equivalent concentration above about 10 nM; inconclusive = mostly about 1.1 nM to 9.6 nM; inactive = weaker than that. The sample as a whole holds a higher share of actives than the screen did.

Test: qHTS Assay for Spectroscopic Profiling in 4-MU Spectral Region
Settings: compound autofluorescence, 340/450 nm, 4-MU equivalents; hits give high values
Description: NIH Molecular Libraries Screening Centers Network [MLSCN] NIH Chemical Genomics Center [NCGC] […] Occasionally, the artifactual effect may originate from the compounds own spectral or other biophysical properties which generally tend to track its assay concentration. Pre-screening/profiling the library with respect to the compounds spectral properties should help one exclude false positives early on. While the most informative fluorescent profiling data set is obtained by performing a full excitation and emission scan of each well by using a monochromator-based plate reader, such an approach is practical only on a very limited scale as scanning each well requires long time. An alternative approach, applied here, is to perform plate reader scans using selected excitation and emission wavelength pairs to generate a multidimensional relational database that correlates compound concentration and the respective relative fluorescence intensity at a given wavelength set. A standard curve of 4-methylumbelliferone (4-MU) present on each plate as six-point concentration series, was used to compute a normalized fluorescence response, termed dye-equivalent concentration, for each compound at each concentration.
NCGC Assay Protocol Summary: Buffer: 100 mM Tris buffer, pH 8.0 Dye standard plate: The wells in columns 1 through 4 of a Kalypsys polypropylene 1536-well compound plate were filled with standard solutions of fluorophore corresponding to the spectral region of interest. Solutions of 4-MU were placed in the following wells: A1, B1: 3 mM, A2, B2: 300 uM, A3, B3: 30 uM, A4, B4: zero (DMSO), C1, D1: 3 uM, C2, D2: 900 nM, C3, D3: 300 nM, C4, D4: zero (DMSO). Assay Steps: Six uL of buffer were dispensed to 1536-well Greiner black plates. Compounds and dye standards (23 nL) were transferred via Kalypsys PinTool. The plates were incubated for 15 min at room temperature, and then read on ViewLux (Perkin-Elmer) High-throughput CCD imager using 340 nm and 450 nm excitation and emission filter set. Keywords: NIH Roadmap, MLSCN, MLI, MLSMR, qHTS, NCGC, Fluorescent Profiling, 4MU, 4-MU

| Structure (SMILES) | max dye-equivalent concentration |
| --- | --- |
| O=C(Cn1[nH]c(=O)c2ccccc2c1=O)Nc1cccc(-c2nnc3n2CCCCC3)c1 | inactive |
| CCCSC1=C(C#N)C(c2ccccc2C)C(C(=O)OC)C(=O)N1 (centres undefined) | inactive |
| Cn1c(=O)c2c(nc(CN3CCOCC3)n2Cc2ccccc2)n(C)c1=O | inactive |
| COCCn1c(CN2CCC(Cc3ccccc3)CC2)nc2c1c(=O)n(C)c(=O)n2C | inactive |
| O=C(O)CCC(=O)N(Cc1cccs1)Cc1cccs1 | inactive |
| Cc1ccc(N2CCN(S(=O)(=O)N(C)C)CC2)cc1Cl | inactive |
| CCC(C)(C)NC(=O)C(c1cccn1C)N(Cc1ccc(C)cc1)C(=O)Cn1nnc2ccccc21 (centres undefined) | inactive |
| CSc1nnc(-c2ccncc2)n1CCCN1CCCC1=O | inactive |
| COCC(=O)N1CCC2(CCCN(c3ccccc3)C2)CC1 | inactive |
| O=C(CSc1nnc(-c2cnccn2)n1Cc1ccco1)c1ccc(Cl)c(Cl)c1 | inactive |
| Cc1ccc(S(=O)(=O)c2nc(NCCCn3ccnc3)sc2Cl)cc1 | inactive |
| CC(C)n1c(SCC(=O)Nc2ccccc2N2CCCCC2)nc2c1c(=O)n(C)c(=O)n2C | inactive |
| Cc1ccc(S(=O)(=O)N2CCN(C(=O)CCC(=O)NC3CCCc4ccccc43)CC2)cc1 (centres undefined) | inactive |
| CC(C)Cn1c(N)c(C(=O)NCc2cccs2)c2nc3ccccc3nc21 | 280 nM (active) |
| CN1CCC2(CC1)CCN(S(=O)(=O)c1ccccc1)CC2 | inactive |
| Cc1cc(=O)oc(C)c1C(=O)NC1CC(C)(C)NC(C)(C)C1 | inactive |
| COc1ccc(C2C3=C(CC(C)(C)CC3=O)Oc3ncn4nc(-c5cccnc5)nc4c32)cc1OC (centres undefined) | inactive |
| O=c1c(-c2cccs2)nc2cnc(Oc3ccccc3)nc2n1-c1ccccc1 | 18 nM (active) |
| COc1cccc(Nc2ncc3ncc(=O)n(C4CC4)c3n2)c1 | inactive |
| Cc1cc(C)cc(NC(=O)C2CCN(c3nc(C)cc(C)n3)CC2)c1 | inactive |
| CC1CN(C(=O)CN2C(=O)NC(C)(c3ccccc3)C2=O)CC(C)O1 (centres undefined) | inactive |
| CCC(=O)Nc1sc(C(=O)N2CCCCC2)c(C)c1C#N | inactive |

| Structure (SMILES) | max dye-equivalent concentration |
| --- | --- |
| CCOC(=O)c1ccc(N2C(=O)CC(N3CC(C)OC(C)C3)C2=O)cc1 (centres undefined) | inactive |
| CN(Cc1ccccc1)c1nc2c(c(=O)[nH]c(=O)n2C)n1CCSc1nc2ccccc2[nH]1 | inactive |
| COc1ccc(C(=O)n2nc(-c3ccc(C)cc3)nc2N)cc1OC | 35 nM (active) |
| CCCC(=O)Nc1ccc(Cl)c(NC(=O)c2ccc(Br)o2)c1 | inactive |
| CCOC(=O)c1c(NC(=O)CSc2nnc(Cc3csc(N)n3)n2C)sc(C)c1C | inactive |
| Cn1c(=O)c2c(nc(OCc3cccnc3)n2Cc2ccccc2)n(C)c1=O | inactive |
| Cc1cc(C(F)(F)F)n2ncc(-c3ccccc3)c2n1 | 12 nM (active) |
| Cc1ccc2cccc(O)c2[n+]1[O-] | 17 nM (active) |
| COc1ccc2[nH]c3ccc(OC)cc3c2c1 | 200 nM (active) |
| COc1ccc(NC(=O)c2c(C)oc3c2CCCC3)cc1 | inactive |
| COCCn1c(=O)c(-c2cccs2)nc2cncnc21 | 74 nM (active) |
| CCc1nc(N2CCN(c3nc(C)cc(C)n3)CC2)c2oc3ccccc3c2n1 | inactive |
| COc1ccc(C(=O)CSc2nnc(COc3ccccc3)n2Cc2ccco2)cc1 | inactive |
| CCc1nnc(NC(=O)c2ccc(S(=O)(=O)NC3CCCCC3)cc2)s1 | inactive |
| O/N=C(\c1ccc2c(c1)OCCO2)C1CCCCC1 | inactive |
| COc1ccc(CCn2c(-c3ccco3)nc3nc4ccccc4nc32)cc1OC | 40 nM (active) |
| CC(C)OC(=O)c1cc(NC(=O)C2C3CCC(O3)C2C(=O)O)cc(C(=O)OC(C)C)c1 (centres undefined) | 14 nM (active) |
| C=CCOc1ccc(C2/C(=C(\O)c3c(C)[nH]c(C(=O)OC)c3C)C(=O)C(=O)N2CCN(C)C)cc1 (centres undefined) | inactive |
| Cc1ccccc1NC(=O)NCc1ccco1 | inactive |
| CCCN1C2=C(C(=O)CCC2)C(c2ccc(O)c(Br)c2)C2=C1CCCC2=O | 78 nM (active) |
| Cc1ccccc1CSc1nnc(-c2cccnc2)n1N | inactive |
| Cc1ccc(NC(=O)CS(=O)CC(=O)N(c2ccccc2)C(C)C(=O)NC2CCCC2)cc1 (centres undefined) | inactive |

| Structure (SMILES) | max dye-equivalent concentration |
| --- | --- |
| COc1ccc(C[C@H](N)C(=O)N[C@@H]2[C@H](O)[C@H](n3cnc4c(N(C)C)ncnc43)O[C@@H]2CO)cc1 | inactive |
| COc1ccc(CNC(=O)C2CCN(S(=O)(=O)N3CCOCC3)CC2)cc1 | inactive |
| CCc1nnc(NC(=O)C2CCCN2S(=O)(=O)c2ccccc2)s1 (centres undefined) | 18 nM (active) |
| Cc1ccc(-c2noc(-c3ccccc3C(=O)NCC3CCCO3)n2)cc1 (centres undefined) | inactive |
| O=C(c1cccnc1NCc1ccccc1)N1CCOCC1 | inactive |
| O=C(Nc1ccccc1)Nc1ccccc1C(=O)NCc1ccco1 | inactive |
| CCN(CC)S(=O)(=O)c1ccc2[nH]cc(C(=O)NCCc3ccccc3)c(=O)c2c1 | inactive |
| CC(=O)/C(=N\N=C(N)N)c1ccccc1 | inactive |
| CCOc1ccc2[nH]c(=O)c(CN(Cc3nnnn3CCc3ccccc3)CC3CCCO3)cc2c1 (centres undefined) | 76 nM (active) |
| Cn1c(NC(=O)c2ccco2)c(-c2ccccc2Cl)c(=O)c2ccccc21 | inactive |
| COc1ccc2[nH]c(=O)c(CN(Cc3nnnn3CCc3ccccc3)CC3CCCO3)cc2c1 (centres undefined) | 360 nM (active) |
| O=C(NC1CCCCC1)c1ccc2c(=O)n(CC3CCCO3)c(=O)[nH]c2c1 (centres undefined) | 16 nM (active) |
| Clc1ccc(C(c2ccc(Cl)cc2)n2cc[n+](C[C@@H](OCc3ccc(Cl)cc3Cl)c3ccc(Cl)cc3Cl)c2)cc1 | inactive |
| Cc1cccc(N)c1SC1CCCCC1O (centres undefined) | inactive |
| CCOc1ccccc1C(=O)NCc1ccco1 | inactive |
| O=C(CCc1ccccc1)Nc1cccc(-c2nnc(-c3ccco3)o2)c1 | inactive |
| O=C(NC1CCCCC1)C1c2ccccc2C(=O)N1Cc1ccco1 (centres undefined) | inactive |
| COC(=O)Cn1cc(C(=O)c2cccs2)c2ccccc21 | inactive |
| CCOc1ccc2nc(NCCNS(=O)(=O)c3ccccc3)c(C#N)cc2c1 | 110 nM (active) |
| Fc1ccccc1OCCSc1nc2ccccc2o1 | inactive |
| CC(C)OC(=O)C(C#N)c1nc2ccccc2nc1N1CCN(Cc2ccccc2)CC1 (centres undefined) | inactive |
| CCn1c(=N)c(S(=O)(=O)c2ccc(F)cc2)cc2c(=O)n3ccccc3nc21 | 590 nM (active) |

| Structure (SMILES) | max dye-equivalent concentration |
| --- | --- |
| Cc1ccc(N(C(=O)CC2NC(=O)NC2=O)C2(C(=O)NC3CCCC3)CCCCC2)cc1 (centres undefined) | inactive |
| CCCOP(=O)(c1ccc(N(C)C)cc1)C(O)c1cc(OC)c(OC)c(OC)c1 (centres undefined) | inactive |
| COc1ccccc1-n1cnc2cc(C(=O)NCC3CCCO3)ccc21 (centres undefined) | inactive |
| CCN1C(=O)C(C(=O)NC(C)c2ccccc2)C2CC1(C)Oc1ccccc12 (centres undefined) | inactive |
| CC1CC(c2ccccc2)n2nc(NC(=O)c3cccs3)nc2N1 (centres undefined) | inactive |
| COc1ccc(CNc2ncncc2-c2ccccc2C)c(OC)c1 | inactive |
| COc1ccccc1CNc1ncncc1-c1cccnc1 | inactive |
| CCOC(=O)Cn1c(SC)nc2sc3c(c2c1=O)CC(C)(C)OC3 | inactive |
| O=C(c1cc(-c2cccs2)on1)N1CCCCC1 | inactive |
| COc1ccc(S(=O)(=O)N2CCN(C(=O)c3cccs3)CC2)cc1OC | 3300 nM (active) |
| COc1ccc(-c2c3c(=O)n(C)c(=O)n(C)c3cn2NC(C)=O)cc1 | 2200 nM (active) |
| CCCCNC(=O)CSc1nnc(-c2ccco2)n1C | inactive |
| COc1ccc(Cl)cc1NC(=O)C1CC(=O)N(c2ccc(F)cc2)C1 (centres undefined) | inactive |
| CCOc1cc(S(=O)(=O)NCc2ccc3c(c2)OCO3)ccc1F | inactive |
| COc1ccc(-c2nnc(SC(C)C#N)o2)cc1 (centres undefined) | inactive |
| Oc1ccc(Cn2cc[nH]c2=S)cc1 | inactive |
| CCSc1nc(=S)n(CC)c(C)c1C(C)=O | inactive |
| CCN(Cc1nc2ccccc2c(=O)[nH]1)Cc1cc(=O)oc2cc(C)c(C)cc12 | inactive |
| c1cncc(CNc2ccnc(-c3ccc4c(c3)OCO4)n2)c1 | 14 nM (active) |
| Cc1csc(NC(=O)NC2(C(F)(F)F)Oc3ccccc3O2)n1 | 110 nM (active) |
| Cc1ccc(CNC(=O)C2CC(=O)N(C3CCCCCCC3)C2)cc1 (centres undefined) | inactive |
| Cn1c2c(c(=O)n(C)c1=O)C(c1ccc(O)cc1)Nc1ccccc1O2 (centres undefined) | inactive |

| Structure (SMILES) | max dye-equivalent concentration |
| --- | --- |
| CCCC(=O)Nc1cccc(-c2cn3ccsc3n2)c1 | inactive |
| Cc1cccn2c(=O)c3cc(C(=O)N4COCC4(C)C)n(C)c3nc12 | 970 nM (active) |
| O=C(Cn1nnc(-c2ccc3c(c2)OCO3)n1)NCc1ccco1 | inactive |
| CCN(C(=O)CSc1ncn[nH]1)c1cccc2ccccc12 | inactive |
| C[N+](C)(CCCCCC[N+](C)(C)CCCN1C(=O)c2cccc3cccc(c23)C1=O)CCCN1C(=O)c2cccc3cccc(c23)C1=O | 260 nM (active) |
| CCC(CC)C(=O)Nc1cccc(C(=O)N2CCCC2)c1 | inactive |
| CC(=O)N1CCC2(CCCN(c3ncccn3)C2)CC1 | inactive |
| O=C(O)c1cscn1 | inactive |
| COCC(C)NC(=O)c1ccc(Cl)c(Cl)c1 (centres undefined) | inactive |
| CCOC(=O)c1c(NC(=O)CCC(=O)NCc2ccco2)sc2c1CCCC2 | inactive |
| Cc1ccc2c(c1)c1ncn(CCC3=CCCCC3)c(=O)c1n2C | 38 nM (active) |
| O=C(NCc1ccccn1)Nc1ccc(F)cc1 | inactive |
| CNC(=O)NCCN1CCCC1=O | inactive |
| Cn1nnc2cc(C(=O)NCCC3=CCCCC3)ccc21 | inactive |
| O=C(CSc1nnnn1-c1ccc2c(c1)CCC2)Nc1ccc2c(c1)OCCO2 | inactive |
| N#Cc1ccc(COC(=O)Cn2nnc(-c3ccccc3)n2)cc1 | inactive |
| COCCCNC(=O)C1CC(=O)N(c2ccc(C)cc2)C1 (centres undefined) | inactive |
| COc1ccccc1-c1cc(NCc2cccs2)ncn1 | inactive |
| O=C(O)CCCc1ccccc1 | inactive |
| O=c1[nH][nH]c(=O)c2cc(N3CCCC3)ccc12 | 53 nM (active) |
| COc1ccc(C(=O)N(Cc2ccc(N(C)C)cc2)C2CCS(=O)(=O)C2)cc1 (centres undefined) | inactive |
